Results filed as inconclusive are left out. Values without a mark were called inactive. Activity calls are given as the source filed them. The call rests on the fitted dose curve; in most records, active means well fitted curve in the direction sought with a large enough effect; inconclusive means small, poorly fitted or top-dose-only effect, or another doubt; inactive means no such curve, though single readings can be large; an effect the other way counts as inactive or inconclusive.
Biological target: Ubiquitin carboxyl-terminal hydrolase 1 (Homo sapiens) (UniProt O94782)
Sequence (O94782 whole entry, looked up): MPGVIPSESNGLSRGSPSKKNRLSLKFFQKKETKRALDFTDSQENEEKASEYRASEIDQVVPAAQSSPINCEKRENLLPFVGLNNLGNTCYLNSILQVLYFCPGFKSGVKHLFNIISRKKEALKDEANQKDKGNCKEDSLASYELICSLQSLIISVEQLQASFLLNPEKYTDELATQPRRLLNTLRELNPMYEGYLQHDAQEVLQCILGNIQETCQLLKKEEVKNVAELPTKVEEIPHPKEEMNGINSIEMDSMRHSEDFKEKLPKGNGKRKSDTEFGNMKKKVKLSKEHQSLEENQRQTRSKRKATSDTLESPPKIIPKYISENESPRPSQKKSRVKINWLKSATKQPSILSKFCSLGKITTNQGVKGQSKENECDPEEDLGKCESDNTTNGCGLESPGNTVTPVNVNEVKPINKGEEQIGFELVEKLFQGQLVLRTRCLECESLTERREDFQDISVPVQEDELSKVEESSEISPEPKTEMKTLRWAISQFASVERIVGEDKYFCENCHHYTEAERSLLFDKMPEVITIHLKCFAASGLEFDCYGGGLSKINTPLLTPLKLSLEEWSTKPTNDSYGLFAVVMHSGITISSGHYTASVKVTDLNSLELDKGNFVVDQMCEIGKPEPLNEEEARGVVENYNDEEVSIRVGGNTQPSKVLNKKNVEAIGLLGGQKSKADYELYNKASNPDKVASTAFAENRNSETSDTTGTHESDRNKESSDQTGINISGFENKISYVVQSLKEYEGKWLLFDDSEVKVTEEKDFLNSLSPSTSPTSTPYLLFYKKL
Test: Inhibitors of USP1/UAF1: Pilot qHTS (AID 504865); further: nearly all actives have a fitted effect of over 35% in size; further: potency means the concentration at half of the fitted maximal effect;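 on activity change, negative = inhibition: rhodamine fluorescence freed from ubiquitin-rhodamine substrate followed over time; top concentration of the series differs between compounds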
Details: purified USP1/UAF1, Ub-rhodamine cleavage fluorescence; series mostly up to 114 µM; activity change, negative = inhibition: at the top concentration
Summary of the method: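 1nM USP1/UAF1 + cpd, 15 min RT; start w/ Ub-Rho 150nM final; kinetic FL 480/540 nm, 6 reads q60 s. Buffer 50mM HEPES pH 7.8, 0.5mM EDTA, 1mM TCEP, 0.01% Tween-20, 0.1 mg/ml BSA.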
On the % scale 0 is the no-effect control and ±100 the full control effect.

Compound | activity change, negative = inhibition [%] | Potency
N=C(N)c1ccccc1 | -10.3 | –
O=C(O)/C=C/c1ccc(O)c(O)c1 | -2.62 | –
Cc1nc(N=Nc2ccc(C(=O)O)cc2)c(COP(=O)(O)O)c(C=O)c1O | – | 22.4 µM (active)
CC[N+](CC)(CC)CC(=O)Nc1c(C)cccc1C | -0.71 | –
CCN1C(=O)C=CC1=O | 2.66 | –
O=C(O)C1CCNCC1 | -7.88 | –

Test system: not listed separately
Test: qHTS for Inhibitors of ATXN expression: Validation of Cytotoxic Assay (AID 588349)
Details: cytotoxicity counter-screen for ATXN expression inhibitors, cell viability; series mostly up to 57.1 µM; activity change, negative = cytotoxicity: at the top concentration
Summary of the method: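 HEK293 cells treated with titrated compound for 72 hr at 37 degrees C; viability read as intracellular ATP by CellTiter Glo luminescence.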

Compound | activity change, negative = cytotoxicity [%]
N[C@@H](CCCC(=O)O)C(=O)O | -7.94
CSC(N)=NCCC[C@H](N)C(=O)O | -1.8
NCCCCN=C(N)N | -0.907
C#CCn1c(=O)c2c(ncn2C)n(C)c1=O | -2.7
COc1cc(N)c(Cl)cc1C(=O)OCCN1CCCCC1 | -3.46
c1ccc(C2CN3CCSC3=N2)cc1 (configuration not stated) | 13.2
NCCS(=O)O | -16.5
Oc1ccc(Cn2cc[nH]c2=S)cc1 | -7.45
COc1ccc(-c2ccc(N)[n+](CCCC(=O)O)n2)cc1 | -11.8
CC(C)Cn1c(=O)n(C)c(=O)c2[nH]cnc21 | -8
Cn1cc(C(F)(F)F)nc1-c1ccc(OCC(O)CNCCOc2ccc(O)c(C(N)=O)c2)cc1 (configuration not stated) | -9.17
Cn1c(=O)c2c(nc(/C=C/c3cccc(Cl)c3)n2C)n(C)c1=O | -6.81
Cn1cc(C(=O)OCC2CCN(CCNS(C)(=O)=O)CC2)c2ccccc21 | -26.8
NC/C=C\C(=O)O | 2.06
Nc1ccc(-c2nc3ccc(-c4nc5ccc(N)cc5[nH]4)cc3[nH]2)cc1 | -10.7
NC(=O)c1cc[n+](CC2=C(C(=O)O)N3C(=O)[C@@H](NC(=O)[C@@H](c4ccccc4)S(=O)(=O)[O-])[C@H]3SC2)cc1 | -11.6
N[C@@H](Cc1c[nH]c2ccccc12)C(=O)O | -10
CN[C@H](CC(=O)O)C(=O)O | -8.53

Compound | activity change, negative = cytotoxicity [%]
CCCCCCCCCC[Si](C)(C)CCC(=O)NC(Cc1ccc(C)cc1)c1ccccc1 (configuration not stated) | -10.8
Cc1cccc(C)c1OCC(N)C(C)C (configuration not stated) | -16.3
Cn1ccnc1 | -9
CCCn1c(=O)c2[nH]c(-c3ccc(S(=O)(=O)O)cc3)nc2n(CCC)c1=O | -9.3
C#CC(N)CCC(=O)O (configuration not stated) | -3.86
COc1ccccc1N1CCN(CCCCNC(=O)c2ccc3ccccc3c2)CC1 | -13.6
CCSC(=N)N | -17.2
O=C(O)[C@H]1NCCC[C@H]1C(=O)O | 1.86
CC(C)NC[C@H](O)COc1ccc(CC(N)=O)cc1 | -4.88
CCC(=O)N1CCN(C(=O)c2ccccc2)CC1 | 10
NC(=O)CNCCC(c1ccccc1)c1ccccc1 | -16
Nc1ncnc2c1ncn2C1CCCO1 (configuration not stated) | 2.35
N=C(N)c1ccccc1 | -14.7
O=C(O)/C=C/c1ccc(O)c(O)c1 | -11.2
CC[N+](CC)(CC)CC(=O)Nc1c(C)cccc1C | -7.89
CCN1C(=O)C=CC1=O | -16.1
O=C(O)CCC(=O)N1CCCC1C(=O)O (configuration not stated) | 3.42
O=C(O)C1CCNCC1 | -9.05
